# Results published in the supplement of paper PMC10981050.
# Counter-ions that a name gives are not always drawn.
# System: OCI-AML2
# Test: cell viability relative to vehicle control; higher = less cytotoxic
# Details: 10 µM; SRSF2 genotype: wt/wt
# How it was run: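 Four leukaemia lines, as CRISPR-edited mutant clones and isogenic wild-type clones, were tested against Selleck bioactive, kinase and epigenetic probe libraries after removal of identity-inconsistent compounds. Cells were exposed to a single 10 µM dose for 48 h, and CellTiter-Glo luminescence was then read. Viability was calculated relative to the on-plate vehicle control.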
row,Structure (SMILES),cell viability [%]
1,NC(=O)c1cccc2cn(-c3ccc(C4CCCNC4)cc3)nc12 (stereo not drawn) [MK-4827(Niraparib)],51.5
2,CCOC(=O)C1=C(COCCN)NC(C)=C(C(=O)OC)C1c1ccccc1Cl (stereo not drawn) [Amlodipine besylate (Norvasc)],44.2
3,Cc1ccccc1C(OCCN(C)C)c1ccccc1 (stereo not drawn) [Orphenadrine citrate (Norflex)],95
4,Cc1ccc(C(C)C)cc1O [Carvacrol],100
5,CN1CCN(c2ccc(C(=O)Nc3n[nH]c4ccc(Cc5cc(F)cc(F)c5)cc34)c(NC3CCOCC3)c2)CC1 [Entrectinib (RXDX-101)],0.35
6,Nc1nc(N)nc(-c2cc(Cl)ccc2Cl)n1 [Irsogladine],101
7,O=C(Nc1ncc([N+](=O)[O-])s1)c1ccccc1O [Tizoxanide],96.1
8,CO[C@H]1C[C@@H]2CC[C@@H](C)[C@@](O)(O2)C(=O)C(=O)N2CCCC[C@H]2C(=O)O[C@H]([C@H](C)C[C@@H]2CC[C@H](n3cnnn3)[C@H](OC)C2)CC(=O)[C@H](C)/C=C(\C)[C@@H](O)[C@@H](OC)C(=O)[C@H](C)C[C@H](C)/C=C/C=C/C=C/1C [Zotarolimus (ABT-578)],61.1
9,O=C(c1ccc(OCCCc2c[nH]cn2)cc1)C1CC1 [Ciproxifan Maleate],83.4
10,Cc1ccc2nc(CN(CCN(Cc3nc4ccc(C)cc4[nH]3)Cc3nc4ccc(C)cc4[nH]3)Cc3nc4ccc(C)cc4[nH]3)[nH]c2c1,0.63
11,Nc1c(Br)cc(Br)cc1CN[C@H]1CC[C@H](O)CC1 [Ambroxol],112
12,O=c1cc(-c2ccc(O)c(O)c2)oc2cc(O)c([C@@H]3O[C@H](CO)[C@@H](O)[C@H](O)[C@H]3O)c(O)c12 [Homoorientin],88.7
13,CC(C)(O)CC(=O)NCCn1ccc2ncnc(Nc3ccc(Oc4cccc(C(F)(F)F)c4)c(Cl)c3)c21,76.8
14,C=CC(=O)Nc1cccc(Nc2nc(Nc3ccc(OCCOC)cc3)ncc2F)c1,31.8
15,Cc1ncc(COP(=O)(O)O)c(C=O)c1O [Pyridoxal phosphate],110
16,NC(=O)c1cnccn1 [Pyrazinamide (Pyrazinoic acid amide)],109
17,O=C(O)c1ccc(O)c(O)c1 [Protocatechuic acid],104

row,Structure (SMILES),cell viability [%]
1,O=C(NC(NC(=S)Nc1ccc(F)c([N+](=O)[O-])c1)C(Cl)(Cl)Cl)C(c1ccccc1)c1ccccc1 (stereo not drawn),4.06
2,O=C1CCN(c2ccccc2)N1 [Phenidone],111
3,C[C@@H]1CC[C@@]2(OC1)O[C@H]1C[C@H]3[C@@H]4CC=C5C[C@@H](O[C@@H]6O[C@H](CO)[C@@H](O)[C@H](O)[C@H]6O)CC[C@]5(C)[C@H]4CC[C@]3(C)[C@H]1[C@@H]2C [Trillin],98.5
4,COc1ccc(C[C@@H]2c3cc(Oc4cc(C[C@@H]5c6cc(O)c(OC)cc6CCN5C)ccc4O)c(OC)cc3CCN2C)cc1 [Isoliensinine],0.95
5,CCCCCCCCOc1ccccc1C(=O)Nc1ccc(C(=O)OCC[N+](C)(CC)CC)cc1 [Otilonium Bromide],70.2
6,COC(=O)c1cc(O)c(O)c(O)c1 [Methyl gallate],110
7,O=C(O)Cc1cccc2ccccc12 [Potassium 1-Naphthaleneacetate],98.8
8,O=c1[nH]c(=O)n([C@H]2C[C@H](O)[C@@H](CO)O2)cc1C(F)(F)F [Trifluridine (Viroptic)],26.8
9,C[C@@H](Oc1cc(-n2cnc3ccc(CN4CCN(C)CC4)cc32)sc1C(N)=O)c1ccccc1C(F)(F)F,17.1
10,COc1cccc(OC)c1C(=O)OCc1cc(O)ccc1O[C@@H]1O[C@H](CO)[C@@H](O)[C@H](O)[C@H]1O [Curculigoside],109
11,OC[C@@H](O)[C@@H](O)[C@H](O)[C@@H](O)CO [Sorbitol (Glucitol)],100
12,CC(=O)CCC=C(C)CCC=C(C)CCC=C(C)CCC=C(C)C [Teprenone],84.9
13,C[C@]12CC[C@@H]3c4ccc(O)cc4CC[C@H]3[C@@H]1CC[C@@H]2O [Estradiol],111
14,CCCNC(C)C(=O)Nc1c(C)csc1C(=O)OC (stereo not drawn) [Articaine HCl],99.9
15,O=C1N=C(N2CCOCC2)CN1c1ccc(Cl)cc1,86.8
16,COc1cc(N2CCC(N3CCN(C)CC3)CC2)ccc1Nc1ncnc(Nc2ccccc2S(=O)(=O)C(C)C)n1,21.9
